Compound activity: PubChem, National Center for Advancing Translational Sciences (NCATS)
Rows were chosen to be rich in hits. Some 11% of all compounds tested hit in one or more screens of this group.
FLuc inh: Photinus pyralis luciferase inhibition; purified P. pyralis luciferase, luminescence, biochemical; Potency, µM (doses to about 115 µM), hits mostly inhibitors; 76,000 tested, 2.5% active; note: nearly all actives have a fitted effect of over 65% in size
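FLuc 10nM, D-luciferin 10uM, ATP 10uM, Mg acetate 10mM, Tris acetate pH 7.5, Tween/BSA; cpd qHTS; enzyme added last; CCD luminescence.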
HEK cytotox: HEK 293 cell cytotoxicity; HEK 293 viability, ATP luminescence (CellTiter-Glo), 48-72 h; Potency, µM (series often up to 115 µM), actives largely listed as inhibitors; 94,000 tested, 6.6% active; note: nearly all actives have a fitted effect of over 60% in size
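ATP-coupled CellTiter-Glo luminescence served as viability read-out, recorded 10 min after reagent addition at room temperature. HEK 293 cells, 250 cells/well, had been incubated with pintool-transferred compound for 48 or 72 hr at 37 degree Celsius.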
hNpr1 antagonist: antagonists of human natriuretic peptide receptor Npr1; HEK293 hNpr1 GloSensor cGMP, ANP-stimulated luminescence; Potency, µM (top dose mostly 46.3 µM), most hits filed as inhibitors; 76,000 tested, 1.6% active; AID 1347048; calls by dose curve; note: nearly all actives have a fitted effect of over 60% in size
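HEK293 cells stably expressing human Npr1 and cGMP GloSensor pGS-40F, loaded 2 h with 2% GloSensor reagent, given compound 30 min at room temperature. Luminescence read before and 20 min after 0.1 nM hNppA.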
NIH3T3 tox: kills NIH 3T3 cells | Potency, µM (highest dose often 96.7 µM), actives largely listed as inhibitors | 94,000 tested, 4.3% active | NIH 3T3 viability, CellTiter-Glo ATP luminescence, 48-72 h; note: nearly all actives have a fitted effect of over 55% in size
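NIH 3T3 cells at 400 cells/well received 23 nL of compound by pintool and were incubated 48 or 72 h at 37 °C. Viability was read as ATP-coupled CellTiter-Glo luminescence.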
Of the large screens only hits and unclear results are named; the others gave an inactive call. Unless noted, calls come from the whole dose curve; as a rule, active = well fitted curve in the direction sought with a large enough effect; inconclusive = small, poorly fitted or top-dose-only effect, or another doubt; inactive = no such curve, though single readings can be large; an effect the other way counts as inactive or inconclusive.

Cc1cc(C)cc(-c2ccc(CN3CCCC(N[S+](=O)([O-])c4cccs4)C3)cc2)c1 (centres undefined)	HEK cytotox 35µM, NIH3T3 tox 32µM (no result: FLuc inh, hNpr1 antagonist)
O=C(Nc1ccc(Cl)cc1)C1=NO[C@@H]2CN(c3ccccn3)C[C@H]12	HEK cytotox inconclusive
COc1ccc(-c2nc(C)nc3c2CN(C(C)=O)CC3)cc1	none
O=C(O)C1=NOC2CN(Cc3ccc(C(F)(F)F)cc3)CC12 (centres undefined)	none (no result: FLuc inh, hNpr1 antagonist)
CC1=C[C@@H](CN2CCN(c3ccccn3)CC2)[C@H](C(C)C)C[C@H]1Cc1nnc(-c2cncn2C)o1	HEK cytotox 31.6µM, NIH3T3 tox inconclusive
O=S1(=O)NC2(CCCN(Cc3ccc(Cl)cc3)C2)COc2ccccc21 (centres undefined)	HEK cytotox inconclusive, NIH3T3 tox 44.7µM (no result: FLuc inh, hNpr1 antagonist)
Clc1cc(NCc2ccccc2Cl)n2nccc2n1	HEK cytotox inconclusive, hNpr1 antagonist inconclusive, NIH3T3 tox 20µM
CC(=O)NCCNC(=O)[C@@H]1Cc2cn(Cc3cc(C)on3)c3cccc(c23)[C@H](CC(C)C)N1	HEK cytotox inconclusive
O=C(Cc1ccc2c(c1)OCCCO2)NC1CCCc2c1[nH]c1c(Cl)cccc21 (centres undefined)	HEK cytotox inconclusive, NIH3T3 tox inconclusive
O=c1cc(-c2cccnc2)oc2c(-c3cn[nH]c3)nccc12	NIH3T3 tox 8.9µM
CC(C)C(=O)NCCNC(=O)c1ccc(-c2cncnc2)cc1	none (no result: FLuc inh, hNpr1 antagonist)
COc1ccccc1C(=O)N1CCN(c2nccc(Nc3ccccc3Cl)n2)CC1	HEK cytotox inconclusive, NIH3T3 tox 28.2µM (no result: FLuc inh, hNpr1 antagonist)
COc1cc(CNc2nc(-c3c(C)noc3C)cc3cc(C)oc23)cc(OC)c1	HEK cytotox inconclusive, hNpr1 antagonist inconclusive, NIH3T3 tox 25µM
Cc1ccc([S+](=O)([O-])N2CCN(CCn3nc4n(c3=O)CCCC4)CC2)cc1	none (no result: FLuc inh, hNpr1 antagonist)
CN1C[C@@H](NC(=O)c2cnccn2)C[C@H]1c1nc(-c2ccc(OC(F)(F)F)cc2)no1	HEK cytotox 89µM, NIH3T3 tox inconclusive
COc1ccc(NC(=O)c2cc(C(C)(C)C)nc3c2cnn3C)cc1	HEK cytotox 63µM, NIH3T3 tox inconclusive (no result: FLuc inh, hNpr1 antagonist)
CCN(CC1CCCN(CCc2cccc(F)c2)C1)C(=O)CCc1ccccn1 (centres undefined)	none
O=C(N[C@H]1[C@H]2CCO[C@H]2[C@@H]1N1CCCC1)c1cc2c(s1)CCCCC2	HEK cytotox inconclusive
O=C1Cc2c(-c3ccccc3)n[nH]c2CN1CCOc1ccccc1	FLuc inh inconclusive, hNpr1 antagonist 13µM, NIH3T3 tox inconclusive
Cn1cc(-c2cc(-c3ccncc3)c3cncn3c2)cn1	HEK cytotox inconclusive, NIH3T3 tox 40µM
O=C(Cc1cccc(Cl)c1)N1CCN(c2nccc(Nc3ccccc3F)n2)CC1	HEK cytotox 28.2µM, NIH3T3 tox inconclusive (no result: FLuc inh, hNpr1 antagonist)
Cc1nn2c(c1-c1cccnc1N1CCOCC1)N(CC1CC1)CCC2	HEK cytotox inconclusive, NIH3T3 tox 39.8µM
CC1=C[C@@H](CNC(=O)COCC(=O)O)[C@H](C(C)C)C[C@H]1Cc1nc2c(C)cccc2[nH]1	none
COc1ccc(-c2cc(N3CCCN(C(=O)c4cc(OC)cc(OC)c4)CC3)n[nH]2)cc1	HEK cytotox inconclusive
COc1ccc(-c2n[nH]c3c2CC(=O)N(CCOc2ccccc2)C3)cc1F	HEK cytotox 100µM, NIH3T3 tox inconclusive
O=C(N[C@H]1CCN2C(=O)c3ccc(Cl)cc3NC(=O)[C@H]12)c1cccs1	NIH3T3 tox 89.1µM
O=C(CN1CCCC1)N[C@H]1CC[C@H](Nc2nccc(-c3cccnc3)n2)C1	HEK cytotox 44.7µM, NIH3T3 tox inconclusive
CN(Cc1cccc(CCN)c1)Cc1cnn(-c2ccc(F)cc2)c1	HEK cytotox inconclusive, NIH3T3 tox 45µM
COC(C)(C)C(=O)N1CCN(c2nc(-c3ccccc3)nc3c2CCC3)CC1	HEK cytotox 79µM
Cc1ccc(NC(=O)Cn2c(N(C)Cc3ccccc3)nc(C)cc2=O)c(Cl)c1	HEK cytotox inconclusive, hNpr1 antagonist inconclusive, NIH3T3 tox inconclusive
O=C(Cc1ccc(F)cc1)N1CCCN(CCc2ccccc2)c2ccccc21	HEK cytotox inconclusive, NIH3T3 tox 35µM (no result: FLuc inh, hNpr1 antagonist)
CN1CCC(NC(=O)C(C)(C)Oc2nn(CCOc3ccccc3)c3ccccc23)CC1	HEK cytotox 89µM, NIH3T3 tox 40µM
Clc1cc(NCc2cccs2)n2nccc2n1	HEK cytotox 40µM, hNpr1 antagonist inconclusive, NIH3T3 tox inconclusive
COc1cccc(NC(=O)C2(C)CCCc3cnc(N(C)C)nc32)c1 (centres undefined)	HEK cytotox inconclusive, NIH3T3 tox inconclusive
CC(C)S(=O)(=O)NCC1CN(CC2CC2)CC12CCCCC2 (centres undefined)	none (no result: FLuc inh, hNpr1 antagonist)
O=C(CN1CCCCCC1)N1CC(Oc2ccccc2-c2nc(C3CC3)no2)C1	none
CN(C)CCNC(=O)C(C)(C)Oc1nn(CCOc2ccccc2)c2ccccc12	HEK cytotox 89µM, NIH3T3 tox 25µM
Cc1nn(C)c2nc(-c3ccccn3)nc(N3CCC(c4ccc(F)cc4)C3)c12 (centres undefined)	HEK cytotox 39.8µM
Cc1ccc(CN2CCC3(CC2)C(=O)NCN3Cc2ccc(Cl)cc2)cc1	HEK cytotox inconclusive, hNpr1 antagonist inconclusive
CC(C)c1cccc(NC(=O)c2ccc3c(c2)N(C)C2CCCCN2C3=O)c1 (centres undefined)	HEK cytotox 28.2µM, NIH3T3 tox inconclusive
O=C(C1CCCC1)N1CCCC(c2noc(COc3ccccc3F)n2)C1 (centres undefined)	HEK cytotox inconclusive, NIH3T3 tox inconclusive
COc1cc(CN2CCC(C)(c3noc(C4CCOCC4)n3)CC2)ccc1OC(C)C	none
CS(=O)(=O)N1CCc2ccc(C(=O)Nc3ccc(F)cc3)cc21	FLuc inh 8.91µM, HEK cytotox inconclusive, hNpr1 antagonist inconclusive
O=C(O)c1cccc(CN2CC(COc3ccccc3)C3(C2)CN(c2ccccc2)C3)c1 (centres undefined)	HEK cytotox inconclusive
CN1CC(=O)N(C2CCCNCC2)Cc2c1ncnc2N1CCN(c2ccccn2)CC1 (centres undefined)	none (no result: FLuc inh, hNpr1 antagonist)
COc1cccc(C(=O)NC2CCN(c3nccc(Nc4ccc(C)cc4)n3)CC2)c1	HEK cytotox inconclusive, NIH3T3 tox 40µM (no result: FLuc inh, hNpr1 antagonist)
COc1ccc(CN2Cc3cc(NC(=O)c4ccccc4OC)ccc3OCC2=O)c(OC)c1	HEK cytotox 40µM, NIH3T3 tox 25µM
O=C(NC1CCCCCC1)C1CCCCN1Cc1ccc(-c2ccsc2)cc1 (centres undefined)	HEK cytotox inconclusive (no result: FLuc inh, hNpr1 antagonist)
Cc1ccc(Cn2c(C3CCN(C(=O)Cc4ccccc4)CC3)n[nH]c2=O)cc1	none
O=C1CCN(CC(O)COc2ccccc2)c2ccc(F)cc2CN1CC1CC1 (centres undefined)	HEK cytotox inconclusive (no result: FLuc inh, hNpr1 antagonist)
OC[C@@H]1CN(Cc2ccoc2)C[C@H]1c1nc(-c2ccncc2)no1	FLuc inh inconclusive, HEK cytotox inconclusive
COCc1ccc2c(c1)c(OC(C)(C)C(=O)Nc1ccc(OC)cc1)nn2Cc1cccnc1	NIH3T3 tox inconclusive
